Screens deposited in PubChem by several laboratories.
Hits are enriched below; roughly 9.6% of the tested compounds scored in any of these assays.
INS promoter inh: TRM-6 insulin promoter activity inhibition. TRM-6 cells (human fetal islet line), insulin promoter-eGFP reporter, imaging; reporter expression induced with tamoxifen. inhibition, % at 2 µM. 0.9% of 130,000 active;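 active = inhibition above the mean plus 3 SD, with well images judged a real hit on visual review, cut at about 60% in these data, passing the limit was not always enough; inconclusive = inhibition over the cutoff but images rejected on review; inactive = inhibition not above the cutoff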
L major viab: Leishmania major promastigote growth inhibition | Leishmania major promastigotes, resazurin fluorescence viability | 9% of 200,000 active | AID 1063 | inhibition, % at 10 µM; in the data active = inhibition above about 50%;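 note: promastigotes grown with compound for 44 hours at 28 °C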
PTEN del growth: growth suppressors of cells with PTEN tumor suppressor deletion; HCT116 PTEN-null viability, CellTiter-Glo, 60 h; active compounds read low; viability, % at 10 µM; 1.2% of 140,000 active; AID 827;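 active = viability at or below a set limit, 4 SD under the median of all tested compounds, cut at about 3.7% in these data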;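 note: PTEN knockout HCT116 line with beta catenin targeted HCT116 as companion control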
Autophagy HCS: alters autophagy in cells. MEF GFP-LC3 puncta imaging; test concentration mostly 10 µM. calls only at 10 µM (by protocol). 0.98% of 190,000 active. AID 463193;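 active = percentage of spot-positive cells more than 3 SD above its plate mean, without a fluorescence outlier flag or 80% toxicity; inconclusive = no clear call, values can overlap the other calls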;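 note: spot-positive cell cutoff set from DMSO-treated cells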
HCT116 bCat-KO: beta-catenin-lacking colon tumor cell growth suppression; 1.5% of 140,000 active; HCT116 beta-catenin knockout viability, CellTiter-Glo, 60 h; active compounds read low; AID 818; viability, % at 10 µM;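 active = viability at or under a set limit, the compound median less 4 SD, cut at about 6% in these data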;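 note: 0% = Hyamine 1622 control at 20 µM and 100% = untreated cell control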
Ins promoter up: MIN6 insulin promoter up-regulation | AID 1625 | 0.3% of 190,000 active | MIN6 insulin promoter-GFP reporter, high-content imaging; active compounds read high | z-score at 5 µM;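 active = z-score above 3 at 5 µM with at least 500 cells counted in the well; inconclusive = wells under 500 cells, flagged as cytotoxic or low count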
* marks the source's active call; other numbers are inactive results; i = inactive; ? = inconclusive; . = no result given; + = active, no number; ! = not active in a repeat.

SMILES	INS promoter inh	L major viab	PTEN del growth	Autophagy HCS	HCT116 bCat-KO	Ins promoter up
CCN1CCN(C(=S)c2ccc(SC)cc2)CC1	-5.7	91.2*	98.4	i	103.7	0.67
O=C(c1ccc(S(=O)(=O)Cc2ccccc2Cl)c([N+](=O)[O-])c1)N1CCN(c2ccccn2)CC1	58.3	89.3*	.	i	.	0.33
CC(C)NC(=O)c1cc2cc([N+](=O)[O-])ccc2s1	-14.7	-3.4	90.6	i	95.8	-1.08
Cc1ccc(OCCCCNC2CCCC(C)C2C)c(C)c1 (stereo unspecified)	.	89.7*	.	i	.	-0.83
Cc1cc2c(cc1S(=O)(=O)N(C)c1ccccc1)NC(=O)CO2	.	0.5	.	i	.	0.71
COc1ccc(/C=C/C(=O)C(C(N)=O)=C2SCCS2)cc1	.	44.4	59.3	i	49.5	0.66
Cc1cccc(Sc2ccc([N+](=O)[O-])cc2[N+](=O)[O-])n1	-49.2	47.5	31.1	i	25.4	-0.04
Clc1ccc(-c2ccc(/C=N/Nc3nncc(-c4ccccc4)n3)o2)cc1	4.2	-5.5	25.6	i	46.3	0.27
CC(=O)Nc1ccc(-c2csc(Nc3ccc(Cl)cn3)n2)cc1	45.5	58.8*	.	i	.	-0.35
Cc1sc2ccccc2[n+]1CC(=O)O	.	.	.	.	.	0.14
CCOc1ccc2nc(C)cc(Nc3ccc4c(c3)OCCO4)c2c1	35.5	100.7*	0.8*	i	0.7*	-0.61
COc1ccccc1N1CCN(Cc2cc(Br)c(O)c3ncccc23)CC1	.	100.4*	2.1*	i	2.2*	-0.6
O=C(CC1Sc2ncnn2C1=O)Nc1ccc(Cl)cc1 (stereo unspecified)	.	-7.0	.	i	.	0.15
OC12CCCCC1C(c1ccc3c(c1)OCO3)N(Cc1ccc(F)cc1)CC2 (stereo unspecified)	-27.3	41.8	59.5	i	50.4	-0.78
Cc1cc(C)c(C(=O)Nc2ccc(Br)c(C(F)(F)F)c2)c(C)c1	35.1	98.2*	32.0	i	56.8	-0.17
CCOC(=O)C1(Cc2ccccc2)CCN(Cc2ccon2)CC1	-6.7	21.1	.	+	.	1.17
O=C(c1ccc2c(c1)OCO2)N1CCN(c2ccc(C(F)(F)F)cn2)CC1	22.2	76.3*	96.9	i	95.4	1.01
CCOC(=O)c1ccc(N2C(=O)c3n[nH]c(C)c3C2c2ccc(OC)c(OC)c2)cc1 (stereo unspecified)	8.3	20.7	90.9	i	93.9	-0.33
CCSc1nnc(-c2ccccc2NC(C)=O)c(=O)[nH]1	71.4*	-2.1	100.3	i	105.2	.
C=CCn1c(O)c(N=NC(=S)Nc2ccc(OC)c(Cl)c2)c2ccccc21	-255.6	97.5*	12.8	i	17.1	-2.61
COCC(=O)N1CCN(c2cccc(C(F)(F)F)c2)CC1	.	-4.2	.	i	.	-0.02
CCC(=O)NC(=S)Nc1ccc(NC(=O)CC)cc1	0.0	-2.5	92.7	i	104.3	0.11
O=C(CN1C2=NCCN2c2ccccc21)C12CC3CC(CC(C3)C1)C2	-23.3	100.7*	47.5	i	60.1	-2.09
COc1ccc(CCNC(=O)c2ccc(CN3CCC(Cc4ccccc4)CC3)cc2)cc1OC	33.3	4.8	30.0	i	31.5	-0.17
COc1ccc(OCCNS(=O)(=O)c2ccc3oc4ccccc4c3c2)cc1	-15.4	-3.5	85.2	i	88.1	0.5
SMILES	INS promoter inh	L major viab	PTEN del growth	Autophagy HCS	HCT116 bCat-KO	Ins promoter up
CCCN(CC(=O)Nc1ccccc1C)C(=O)CCl	5.0	52.6*	.	i	.	2.39
Cc1cc2cc(CN(CCN(C)C)C(=S)NCc3ccco3)c(=O)[nH]c2cc1C	.	12.8	.	i	.	0.57
COc1ccc(N2CCN(C(=O)c3cc(N4C(=O)C5C6CCC(C6)C5C4=O)ccc3Cl)CC2)cc1 (stereo unspecified)	-8.1	85.7*	83.1	i	92.0	0.34
COc1ccc(CCNC(=O)CSc2cn(Cc3ccccc3)c3ccccc23)cc1OC	0.0	-6.5	88.9	i	93.1	-0.45
N#Cc1ccc(/C=C/C(=O)c2ccco2)cc1	-3.0	30.6	1.6*	i	2.3*	1.05
C=CCNC(=S)NNC(=O)c1ccc2c(c1)OCO2	.	-12.3	81.0	i	83.1	0.05
C/C(Cc1ccccc1)=N\NC(=O)CCCCCC(=O)N/N=C(\C)Cc1ccccc1	35.1	0.9	107.3	i	106.6	.
CCC1CSC(Nc2ccc(C(=O)/C=C/c3ccc(Oc4ccccc4)cc3)cc2)=N1 (stereo unspecified)	7.1	58.6*	30.4	i	42.4	0.7
Cc1ccc(NC(=O)c2cc(C(=O)c3cc(Cl)ccc3O)cn(-c3ccc(C)cc3)c2=O)cc1	16.9	99.1*	33.4	i	45.6	-1.3
COc1ccc(N2CCN(C(=O)CNC(=O)c3cn(-c4ccccc4OC)c(=O)c4ccccc34)CC2)cc1	.	-3.6	.	i	.	-0.16
COc1ccc(CCN(C)C2CC(=O)N(c3ccccc3)C2=O)cc1OC (stereo unspecified)	.	.	.	.	.	0.99
CCN(CC)CC(C)CNC(=O)CC(C(=O)N1CCc2ccccc21)n1ccnc1 (stereo unspecified)	9.1	-4.4	90.3	i	87.0	.
O=C(O)CSc1nnc(-c2ccncc2)n1Cc1ccccc1	-30.4	-5.6	102.3	i	97.3	.
N#Cc1c(C(F)(F)F)cc(-c2ccc(Cl)c(Cl)c2)nc1SCCN1CCOCC1	.	14.4	75.9	i	75.3	-0.4
CC(=O)NC(C)C(=O)OCC(=O)c1ccc(Cl)s1 (stereo unspecified)	0.0	-3.9	94.7	i	82.5	-0.04
CCN(CC)CC(O)COCCC12CC3CC(CC(C3)C1)C2 (stereo unspecified)	34.4	93.5*	26.7	i	26.0	.
CCOc1ccc(OCC)c(-c2c(=O)n(OCc3ccccc3Br)c3ccccc3[n+]2[O-])c1	.	71.3*	84.9	i	81.8	-2.69
Cc1cc(N/N=C2/CCCc3ccccc32)nc2ccccc12	.	89.9*	.	i	.	0.45
COC(=O)C1=C(C)N(c2ccc(C)c(C)c2)/C(=C/c2ccco2)C1=O	.	61.4*	.	i	.	.
CCCN1C(=O)/C(=C\C=C2/Sc3ccccc3N2CCO)SC1=S	-430.8	-4.5	.	i	.	0.32
CC1CCC(C(C)C)C(OC(=O)Cn2c(-c3ccccc3)[n+](C)c3ccccc32)C1 (stereo unspecified)	-43.3	100.5*	1.9*	+!	1.4*	?
C=CCNCCCCOc1ccc(OCc2ccccc2)cc1	.	99.1*	.	+	.	-0.45
Cc1cc(/C=N/NC(=O)COc2cccc3cccnc23)c(C)n1-c1ccc(O)cc1	13.9	27.4	99.9	i	102.2	-0.23
Cc1cccn2c(=O)c3cc(C(=O)NCc4ccco4)c(=N)n(CCOCCO)c3nc12	11.1	-0.6	69.7	i	62.3	.
CCC(C(=O)OCC(=O)NC(=O)NC(C)(C)C)c1ccccc1 (stereo unspecified)	.	-1.8	.	i	.	0.9
CC1=C(C(=O)OCc2ccc(C)cc2)C(c2ccc(O)c([N+](=O)[O-])c2)NC(=O)N1 (stereo unspecified)	88.9*	-1.3	.	i	.	-0.77
Cc1cccc2sc(N(CCCN(C)C)C(=O)c3nc4ccccc4s3)nc12	3.6	77.7*	7.0	i	9.7	1.21
C/C(Cn1nnc([N+](=O)[O-])n1)=N\NC(=O)c1ccccc1	.	84.1*	40.6	i	29.8	-0.08
Cc1ccc(S(=O)(=O)CC(=O)Nc2ccc(S(=O)(=O)Nc3onc(C)c3C)cc2)cc1	-7.9	-1.4	104.4	i	106.9	-0.61
Cn1cc([N+](=O)[O-])c(C(=O)Nc2cc(Oc3cccnc3)cc([N+](=O)[O-])c2)n1	.	12.5	0.3*	i	1.6*	-0.32
